Assay [1] is described as follows: Viability qHTS for spleen associated tyrosine kinase inhibitor (SYKi) naive MV4-11 cells (AID 1963823). Note: nearly all actives have a fitted effect of over 40% in size. An outline of the steps:
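Seeding of 500 SYKi-naive MV4-11 cells per well onto pre-dispensed compounds preceded a 72 hr incubation at 37 C. Luminescent CellTiter-Glo signal, read after 10 min at room temperature, reflected viable cells.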
On the technique in general: Quantitative high-throughput screening tests each substance at several concentrations.

Assay [2] in a line: Viability qHTS for spleen associated tyrosine kinase inhibitor (SYKi) drug resistant MV4-11 cells (AID 1963824). Note: nearly all actives have a fitted effect of over 35% in size. An outline of the steps:
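SYK inhibitor-resistant MV4-11 AML cells, 500 per well, added to predispensed compounds and incubated 72 hr at 37 C, 5% CO2. Viability measured by CellTiter-Glo luminescence after 10 min at room temperature.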

Assay [3] is described as follows: Quantitative highthroughput screen to assess conditional lethalithy of P12 Ichikawa cells grown in Human Plasma-Like Medium with dialyzed fetal bovine serum (HPLM+ds) (AID 1963879). For Viability: series mostly up to about 46 µM. Note: nearly all actives have a fitted effect of over 35% in size. Conditions: Potency: viability. An outline of the steps: (§1)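 Each medium arm—HPLM with 10% dialyzed FBS, or RPMI1640 with 5 mM glucose and 10% untreated or dialyzed FBS—was screened against an 11-point, 3-fold compound titration for 48 h at 37 °C, with CellTiter-Glo luminescence as endpoint.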

A short description of assay [4]: Quantitative highthroughput screen to assess conditional lethalithy of P12 Ichikawa cells grown in RPMI1640 with untreated serum (RPMI+s) (AID 1963881).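 For Viability: series mostly up to about 46 µM; 100% = DMSO wells and 0% = empty wells without cells.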 Note: nearly all actives have a fitted effect of over 35% in size. Conditions: Potency: viability. An outline of the steps:
as §1

Assay [5] can be described thus: Cellular viability qHTS for adrenocortical cancer (ACC) cell line SW-13 (AID 1963989).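 For activity (max response): cells grown in serum-free medium with ITS supplement; % is set by controls: 0 for no effect and ±100 for the full control effect.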 Note: nearly all actives have a fitted effect of over 65% in size. Conditions: SW-13 ACC cells viability, CellTiter-Glo, 48 h; activity (max response): active compounds read low. In short, it runs like this:
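SW-13 cells in ITS-supplemented serum-free DMEM were plated overnight, then exposed for 48 h at 37C to compound titrations (up to 46 uM final). Viability was read by CellTiter-Glo luminescence; four-parameter logistic fits gave IC50 and efficacy.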

Assay [6] in a line: Cellular viability qHTS for adrenocortical cancer (ACC) cell line NCI-H295R (AID 1963990). Note: nearly all actives have a fitted effect of over 60% in size. An outline of the steps: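 Luminescent ATP read-out (CellTiter-Glo, 20 min RT) after 48 h drug exposure of NCI-H295R cells; a titration up to 46 uM final. Data normalized to doxorubicin (100% inhibition) and DMSO (0%); 4-parameter fit gives IC50, max response.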
Assay [7] is described as follows: Quantitative highthroughput screen to assess conditional lethalithy of SEM cells grown in Human Plasma-Like Medium with dialyzed fetal bovine serum (HPLM+ds) (AID 1963882). For Viability: series mostly up to about 46 µM. Note: nearly all actives have a fitted effect of over 35% in size. In short, it runs like this: as §1
A short description of assay [8]: Quantitative highthroughput screen to assess conditional lethalithy of SEM cells grown in RPMI1640 with unreated serum (RPMI+s) (AID 1963883). Note: nearly all actives have a fitted effect of over 35% in size. In short, it runs like this:
as §1

A short description of assay [9]: Quantitative highthroughput screen to assess conditional lethalithy of SEM cells grown in RPMI1640 with dialyzed fetal bovine serum (RPMI+ds) (AID 1963884). Note: nearly all actives have a fitted effect of over 35% in size. An outline of the steps: as §1
Assay [10] in a line: Quantitative highthroughput screen to assess conditional lethalithy of P12 Ichikawa cells grown in RPMI1640 with dialyzed fetal bovine serum (RPMI+ds) (AID 1963880). Note: nearly all actives have a fitted effect of over 35% in size. As to conditions: Potency: P12-Ichikawa viability. In short, it runs like this: as §1

“And” between values parts separate entries of the source, which are not always exact repeats. Identical values can stand only once. Results filed as inconclusive are left out. Values without a mark were called inactive. The source made the active and inactive calls. Calls come from the whole dose curve; as a rule, active = well fitted curve in the direction sought with a large enough effect; inconclusive = small, poorly fitted or top-dose-only effect, or another doubt; inactive = no such curve, though single readings can be large; an effect the other way counts as inactive or inconclusive.
Potency is the fitted concentration of half-maximal effect.

Take `COc1ccccc1N1CCN(CC(O)COc2cccc3ccccc23)CC1` (configuration not stated): the Potency result in [1], in assay [2], in assay [3] and in assay [6] was “inactive” throughout. In addition, in [4], the Potency was 13.2 µM (active). In [5], the activity (max response) is -10.8%.

Take `COc1ccc(S(=O)(=O)Nc2cccnc2Nc2ccc(O)cc2)cc1`: the Potency in [1] is 0.934 µM (active); in assay [2], 0.833 µM (active); in assay [3], 3.32 µM (active); in assay [4], 3.32 µM (active); in assay [7] it was 2.35 µM (active); in assay [5] it was 3.16 µM (active).

With `COc1ccc2cc3[n+](cc2c1OC)CCc1cc2c(cc1-3)OCO2`, the Potency was 4.22 µM (active) and 1.48 µM (active) in assay [1]; 1.68 µM (active) and 934 nM (active) in assay [2]; 18.7 µM (active) in assay [3]; 18.7 µM (active) in [4]; 20.9 µM (active) in assay [8]; 18.7 µM (active) in assay [9]. In addition, the Potency in assay [5] was 10.3 µM (active) and 8.91 µM (active). Also, the Potency entry in [6] is “inactive”.

Take `CN(c1ncccc1CNc1nc(Nc2ccc3c(c2)CC(=O)N3)ncc1C(F)(F)F)S(C)(=O)=O`: the Potency was 0.366 µM (active) in assay [1]; 0.731 µM (active) in assay [2]; 2.96 µM (active) in assay [7]; 2.64 µM (active) in assay [8]; 1.05 µM (active) in [9]; 31.6 µM (active) in [5].

On to `CCCC1OC2C[C@@H]3[C@H]4CCC5=CC(=O)C=C[C@]5(C)[C@H]4C(O)C[C@]3(C)[C@]2(C(=O)CO)O1` (some centres not stated), for which the Potency was 16.6 µM (active) in [1]; 7.42 µM (active) in assay [2]; 0.0132 µM (active) in assay [10]; 0.187 µM (active) in assay [8]; 0.132 µM (active) in assay [9]. Further, in assay [5], the activity (max response) is -12.3%. Also, the Potency entry in [6] is “inactive”.

As to `C[C@@H]1CC(=O)NN=C1c1ccc(NN=C(C#N)C#N)cc1`, the Potency in assay [1] is 13.3 µM (active); in assay [2] it was 15 µM (active); in assay [10], 26.4 µM (active); in assay [7], 18.7 µM (active); in assay [9] it was 16.6 µM (active). Moreover, the activity (max response) in [5] was -17.4% and 2.94% and -32.7%. Also, in assay [6], the Potency result is “inactive”.

Turning to `CN(C)CCCN1c2ccccc2CCc2ccc(Cl)cc21`, the Potency in [1] is 16.6 µM (active); in assay [2] it was 10.6 µM (active) and 14.8 µM (active); in assay [6], 25.1 µM (active). Further, in [3], the Potency result was “inactive”.

Take `NCCCCNCCCN`: the Potency in assay [1] is 5.9 µM (active); in assay [2], 5.9 µM (active); in assay [4] it was 18.7 µM (active); in [7], 11.8 µM (active); in assay [9] it was 11.8 µM (active). The activity (max response) in assay [5] is 4.66%. For the same molecule, the Potency result in assay [6] was “inactive”.

Turning to `COc1ccc(CCN(C)CCCOc2ccc(S(=O)(=O)c3[nH]c4ccccc4c3C(C)C)cc2)cc1OC`, the Potency in [1] is 7.42 µM (active); in assay [2], 6.61 µM (active); in [5], 28.2 µM (active); in assay [6], 11.2 µM (active). For the same molecule, the Potency entry in assay [3] was “inactive”.

Turning to `CNC(=O)c1ccccc1Nc1nc(Nc2ccc(N3CCOCC3)cc2OC)ncc1Cl`, the Potency in assay [1] was 184 nM (active) and 132 nM (active); in assay [2], 326 nM (active) and 296 nM (active); in assay [3], 8.33 µM (active); in assay [4] it was 6.62 µM (active); in assay [7], 2.09 µM (active); in assay [8] it was 1.87 µM (active). The Potency in assay [6] was 0.631 µM (active).

For the molecule `CN(C)CCc1c[nH]c2ccc(CS(=O)(=O)N3CCCC3)cc12`, the Potency result in assay [1], in [2], in [4], in assay [7] and in [6] was “inactive” throughout. Moreover, the values for the Potency in [8] and in assay [9] were 5.9 µM (active) and 14.8 µM (active), respectively. Besides, the activity (max response) in assay [5] was -4.49% and 5.74%.

Turning to `CCCCCCCCCCCCCC[N+](C)(C)Cc1ccccc1`, the figures for the Potency in assay [1], in assay [2] and in assay [5] were 2.99 µM (active), 3.35 µM (active) and 6.51 µM (active), respectively.

Take `Oc1ccc(C2CCN(c3ccnc4ccccc34)CC2)cc1O`: the Potency in [1] was 2.09 µM (active); in assay [2] it was 1.86 µM (active); in [8], 11.8 µM (active). Moreover, in assay [6], the Potency result was “inactive”.

Regarding `C=CC(=O)N1CCC(CNc2ncnc(N)c2-c2ccc(Oc3ccccc3)cc2)CC1`, the Potency in assay [1] was 5.9 µM (active); in [2] it was 8.33 µM (active). Besides, the activity (max response) in assay [5] is -22.9%.

`COc1cc(C(=O)N2CCC(N3CCN(C)CC3)CC2)ccc1Nc1ncc2c(n1)N(C)c1ccccc1C(=O)N2C`: the Potency in assay [1] is 461 nM (active) and 1.32 µM (active); in [2], 651 nM (active) and 1.18 µM (active); in assay [7], 3.72 µM (active); in assay [6], 12.6 µM (active).

Regarding `Cc1ccc2nc(NC(=O)CSc3nc4c(c(=O)n3-c3ccccc3)SCC4)sc2c1`, the Potency result in assay [1], in assay [2] and in assay [6] was “inactive” throughout. In addition, the Potency is 16.6 µM (active) in assay [8] and 20.9 µM (active) in assay [9]. Further, in assay [5], the activity (max response) is -6.8%.

On to `CCc1nc(C(N)=O)c(Nc2ccc(N3CCC(N4CCN(C)CC4)CC3)c(OC)c2)nc1NC1CCOCC1`, for which the Potency in [1] is 9 nM (active) and 18.6 nM (active); in assay [2], 11.4 nM (active) and 26.3 nM (active); in [8] it was 0.295 µM (active); in assay [9], 0.209 µM (active); in [5] it was 17.8 µM (active); in assay [6] it was 2.82 µM (active).

Values taken from PubChem BioAssay (NCATS).
